Calls of active or inactive are those of the source.

The source of these data is PubChem BioAssay.

One assay concerns the target Albumin (Bos taurus) (UniProt P02769). Put plainly: compounds binding labelled BSA control protein – biochemical, small-molecule microarray, Alexa647 label, 635/667 nm fluorescence, artefact control for SMM control protein annotation, profiling panel (AID 1118).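 Also: score merges 667 nm emission intensity and signal-to-noise per printed compound spot.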 The note with it: BSA-A647 binding, fluorescence 635 nm, higher = more signal.
The nature of assay [1]: probe aXIP binding to arrayed compounds – biochemical, NeuroSMM set, 635/667 nm fluorescence, primary screen (AID 1119).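 Also: probe is the protein aXip251-270 applied at 1 µg/mL to compound-printed slides; binding of probe to printed compounds measured as 667 nm fluorescence plus signal to noise.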 As to conditions: small-molecule microarray, higher = more signal, called active from +8 up or from −8 down.
A short description of assay [2]: probe aNOTCH3 binding on compound microarray – biochemical, small-molecule microarray, 635/667 nm fluorescence, primary screen (AID 1120).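 Also: probe is a biotin-tagged antibody raised against NOTCH3 rather than NOTCH3 protein; score merges spot fluorescence near 667 nm with spot signal to noise.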 As to conditions: higher = more signal.
Assay [3] is described as follows: probe aNOTCH2 binding on compound microarray – biochemical, small-molecule microarray, 635/667 nm fluorescence, primary screen (AID 1121).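 Also: score merges feature fluorescence read at 667 nm with its signal to noise.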 The note with it: higher = more signal.
The target in assay [4] is Carbonic anhydrase 2 (Homo sapiens) (UniProt P00918). Put plainly: compounds binding carbonic anhydrase 2 – biochemical, small-molecule microarray, Alexa647-labelled CAII, profiling panel (AID 1122). As to conditions: CAII-A647 binding fluorescence, higher = more signal.
The nature of assay [5]: COS7 lysate on small-molecule microarray, probe aHis, 635 nm (AID 1123).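 Also: z-score combines 667nm fluorescence intensity with signal-to-noise per printed compound spot.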 As to conditions: COS7 cell lysate, fluorescence, higher = more signal.
The nature of assay [6]: probe aLAP1 signal on lysate-treated microarray – cell lysate, small-molecule microarray, COS7 lysate, primary screen (AID 1124).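 Also: lysate comes from COS7 cells expressing LAP1 and is applied at 0.3 µg/mL; score merges spot fluorescence near 667 nm with signal-to-noise over triplicate slides.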 As to conditions: probe aLAP1, fluorescence, higher = more signal.
A further assay has as its system Sam68 (KHDRBS1). Put plainly: compounds binding KHDRBS1 protein – biochemical, small-molecule microarray, 635 nm fluorescence, primary screen (AID 1125).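 Also: score merges 667 nm channel intensity with signal to noise over triplicate slides.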 The note with it: higher = more signal.
The subject of assay [7] is Chordin-like protein 2 (CHRDL2). In words: compounds binding chordin-like 2 – biochemical, small-molecule microarray, 635 nm fluorescence, primary screen (AID 1126).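 Also: printed compound slides probed with Chrdl2 protein at 4 µg/mL for 1 h at 4 C; score merges 667 nm emission intensity with signal to noise over three replicate slides.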 The note with it: fluorescence 635 nm, higher = more signal.
In assay [8] the target is Concanavalin-A (Canavalia ensiformis) (UniProt P02866). In words: compounds binding concanavalin A lectin – biochemical, small-molecule microarray, Alexa647 label, 635 nm, artefact control for SMM control protein annotation, primary screen (AID 1127).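 Also: z combines 667 nm emission intensity with signal-to-noise across three replicate slides.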 As to conditions: ConA-A647 binding fluorescence, higher = more signal.
Concanavalin-A (Canavalia ensiformis), sequence (P02866 whole entry, looked up): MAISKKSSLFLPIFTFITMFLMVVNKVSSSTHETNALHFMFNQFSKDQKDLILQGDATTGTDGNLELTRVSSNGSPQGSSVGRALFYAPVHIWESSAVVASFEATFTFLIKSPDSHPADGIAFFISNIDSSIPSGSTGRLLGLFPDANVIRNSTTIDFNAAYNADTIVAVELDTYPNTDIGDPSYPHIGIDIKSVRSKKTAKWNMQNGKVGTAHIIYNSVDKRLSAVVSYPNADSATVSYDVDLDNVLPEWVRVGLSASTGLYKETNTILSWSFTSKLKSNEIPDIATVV
Assay [9] can be described thus: compounds binding Alexa647 anti-His antibody – biochemical, small-molecule microarray, 635 nm fluorescence, artefact control for SMM control protein annotation, primary screen (AID 1128).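 Also: score merges feature fluorescence with signal-to-noise for each printed compound spot.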 The note with it: higher = more signal.
For assay [10], the system named is Human papillomavirus type 1a E7 protein (residues 1-88). In words: HPV1a E7 small-molecule binders, primary screen, biochemical, small-molecule microarray, residues 1-88, 635 nm (AID 1129). As to conditions: small-molecule microarray binding, fluorescence 635 nm; higher = more signal.
The target of assay [11] is Focal adhesion kinase 1 (Homo sapiens) (UniProt Q05397). In words: PTK2 protein binding on printed compound slides – biochemical, small-molecule microarray, 635/667 nm fluorescence, BSA, DTT, primary screen (AID 1130).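 Also: composite of spot emission at 667 nm and signal to noise over triplicate slides.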 The note with it: 635 nm fluorescence, higher = more signal.
Focal adhesion kinase 1 (Homo sapiens), sequence (Q05397 whole entry, looked up): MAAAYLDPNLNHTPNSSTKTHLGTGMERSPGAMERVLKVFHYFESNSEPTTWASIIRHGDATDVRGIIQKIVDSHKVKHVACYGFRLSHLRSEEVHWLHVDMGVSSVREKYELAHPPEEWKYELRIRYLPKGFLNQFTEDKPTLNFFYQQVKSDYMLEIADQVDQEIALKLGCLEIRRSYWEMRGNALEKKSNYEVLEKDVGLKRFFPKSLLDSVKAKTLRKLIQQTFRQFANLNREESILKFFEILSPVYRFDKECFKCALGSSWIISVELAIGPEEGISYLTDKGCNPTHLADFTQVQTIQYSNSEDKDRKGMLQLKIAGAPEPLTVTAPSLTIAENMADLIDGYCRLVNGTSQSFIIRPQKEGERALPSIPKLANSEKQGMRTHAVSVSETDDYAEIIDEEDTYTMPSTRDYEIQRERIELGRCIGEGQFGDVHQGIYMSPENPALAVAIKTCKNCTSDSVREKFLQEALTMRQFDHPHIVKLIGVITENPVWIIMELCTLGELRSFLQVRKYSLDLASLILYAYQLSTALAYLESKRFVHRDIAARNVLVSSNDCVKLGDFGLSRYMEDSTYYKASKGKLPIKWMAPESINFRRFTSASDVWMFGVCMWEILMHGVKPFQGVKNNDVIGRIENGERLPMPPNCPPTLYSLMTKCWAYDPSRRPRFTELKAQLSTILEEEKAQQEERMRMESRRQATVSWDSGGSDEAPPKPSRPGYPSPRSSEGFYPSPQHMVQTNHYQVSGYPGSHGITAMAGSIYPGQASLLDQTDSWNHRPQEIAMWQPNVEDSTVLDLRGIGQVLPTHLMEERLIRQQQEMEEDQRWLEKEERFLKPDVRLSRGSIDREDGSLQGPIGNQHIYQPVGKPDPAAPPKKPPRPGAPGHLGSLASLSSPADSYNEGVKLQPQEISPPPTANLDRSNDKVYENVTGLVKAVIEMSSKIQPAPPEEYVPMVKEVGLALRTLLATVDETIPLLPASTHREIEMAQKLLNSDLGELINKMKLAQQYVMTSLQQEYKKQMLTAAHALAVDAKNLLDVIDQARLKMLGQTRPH
For assay [12], the system named is Fibrinogen (Alexa647-labelled). In words: Alexa647-fibrinogen binding to printed small molecules – biochemical, small-molecule microarray, 635/667 nm fluorescence, artefact control for SMM control-protein annotation, profiling panel (AID 1131).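 Also: z-score merges 667 nm fluorescence with per-spot signal-to-noise over triplicate slides.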 As to conditions: fibrinogen-A647 binding fluorescence, higher = more signal.
Assay [13] deals with Follistatin (Homo sapiens) (UniProt P19883). Put plainly: FST protein binding to printed compounds – biochemical, small-molecule microarray, 635/667 nm fluorescence, primary screen (AID 1132). The note with it: 635 nm fluorescence, higher = more signal.
Follistatin (Homo sapiens), sequence (P19883 whole entry, looked up): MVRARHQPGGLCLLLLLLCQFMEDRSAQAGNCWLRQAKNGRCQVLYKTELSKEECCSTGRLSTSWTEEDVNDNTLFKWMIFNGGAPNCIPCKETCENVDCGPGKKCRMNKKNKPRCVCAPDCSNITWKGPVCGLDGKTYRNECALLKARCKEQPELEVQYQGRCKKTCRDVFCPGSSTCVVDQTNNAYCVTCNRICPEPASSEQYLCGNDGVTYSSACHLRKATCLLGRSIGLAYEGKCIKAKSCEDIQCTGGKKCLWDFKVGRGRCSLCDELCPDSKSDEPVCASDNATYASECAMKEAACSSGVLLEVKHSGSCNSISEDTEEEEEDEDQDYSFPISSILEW
Assay [14] concerns the target Fibroblast growth factor 2 (Homo sapiens) (UniProt P09038). Put plainly: basic fibroblast growth factor binding to printed compounds – biochemical, small-molecule microarray, 635/667 nm fluorescence, primary screen (AID 1133). As to conditions: FGF2, fluorescence 635/667, higher = more signal.
Assay [15] is described as follows: JC-1 mitochondrial potential readout, lung cancer cells – cell-based, A549, JC-1 fluorescence, basal, 24 h, 100 nL, profiling panel (AID 1138).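 Also: A549 lung adenocarcinoma cells under basal conditions with no added stimulus; test concentration not given here.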 As to conditions: higher = more signal.
A further assay deals with Lefty1. Put plainly: Lefty1 protein binding to printed compounds – biochemical, small-molecule microarray, 635/667 nm fluorescence, primary screen (AID 1139). The note with it: fluorescence 635/667, higher = more signal.
For assay [16], the system named is wheat germ agglutinin (Triticum aestivum), Alexa647-labelled. Put plainly: Alexa647-WGA lectin binding to printed small molecules – biochemical, small-molecule microarray, 635/667 nm fluorescence, artefact control for SMM control-protein annotation, profiling panel (AID 1140).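 Also: score merges 667 nm feature emission with signal to noise over triplicate slides.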 The note with it: WGA-A647 binding, 635 nm fluorescence, higher = more signal.
The target in assay [17] is Luciferin 4-monooxygenase (Photinus pyralis) (UniProt P08659). In words: inhibition of purified Photinus pyralis luciferase – biochemical, luminescence, purified enzyme, 2006 set, primary screen (AID 1141).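 Also: cell-free assay with purified firefly luciferase at 100 ng per well in PBS; test concentration not given here.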 The note with it: purified firefly luciferase, SteadyGlo luminescence, 30 min; higher = more signal, called active from +8 up or from −8 down.
Luciferin 4-monooxygenase (Photinus pyralis), sequence (P08659 whole entry, looked up): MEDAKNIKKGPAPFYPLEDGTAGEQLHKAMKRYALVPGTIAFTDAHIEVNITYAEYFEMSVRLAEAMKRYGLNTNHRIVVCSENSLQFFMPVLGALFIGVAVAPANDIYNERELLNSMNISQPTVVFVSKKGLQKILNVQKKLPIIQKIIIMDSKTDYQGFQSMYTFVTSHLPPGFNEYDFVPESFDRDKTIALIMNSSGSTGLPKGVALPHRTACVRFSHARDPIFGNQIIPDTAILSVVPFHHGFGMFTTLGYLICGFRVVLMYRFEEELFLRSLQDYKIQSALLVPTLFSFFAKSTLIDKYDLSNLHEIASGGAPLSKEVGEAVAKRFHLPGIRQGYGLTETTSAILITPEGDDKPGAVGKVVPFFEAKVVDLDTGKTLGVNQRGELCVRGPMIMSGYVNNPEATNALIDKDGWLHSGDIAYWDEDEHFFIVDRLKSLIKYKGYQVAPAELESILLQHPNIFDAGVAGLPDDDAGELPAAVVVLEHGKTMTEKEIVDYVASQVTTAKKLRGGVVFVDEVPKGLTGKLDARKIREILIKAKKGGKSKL

Fibroblast growth factor 2 (Homo sapiens), sequence (P09038 whole entry, looked up): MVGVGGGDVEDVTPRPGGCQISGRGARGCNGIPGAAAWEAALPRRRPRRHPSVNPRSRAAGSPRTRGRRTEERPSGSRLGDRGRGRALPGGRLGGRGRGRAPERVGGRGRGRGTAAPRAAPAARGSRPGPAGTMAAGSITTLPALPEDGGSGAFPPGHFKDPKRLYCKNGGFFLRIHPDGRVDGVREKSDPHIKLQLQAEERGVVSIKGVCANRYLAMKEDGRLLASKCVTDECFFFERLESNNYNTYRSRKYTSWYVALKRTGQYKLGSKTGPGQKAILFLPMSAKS
Albumin (Bos taurus), sequence (P02769 whole entry, looked up): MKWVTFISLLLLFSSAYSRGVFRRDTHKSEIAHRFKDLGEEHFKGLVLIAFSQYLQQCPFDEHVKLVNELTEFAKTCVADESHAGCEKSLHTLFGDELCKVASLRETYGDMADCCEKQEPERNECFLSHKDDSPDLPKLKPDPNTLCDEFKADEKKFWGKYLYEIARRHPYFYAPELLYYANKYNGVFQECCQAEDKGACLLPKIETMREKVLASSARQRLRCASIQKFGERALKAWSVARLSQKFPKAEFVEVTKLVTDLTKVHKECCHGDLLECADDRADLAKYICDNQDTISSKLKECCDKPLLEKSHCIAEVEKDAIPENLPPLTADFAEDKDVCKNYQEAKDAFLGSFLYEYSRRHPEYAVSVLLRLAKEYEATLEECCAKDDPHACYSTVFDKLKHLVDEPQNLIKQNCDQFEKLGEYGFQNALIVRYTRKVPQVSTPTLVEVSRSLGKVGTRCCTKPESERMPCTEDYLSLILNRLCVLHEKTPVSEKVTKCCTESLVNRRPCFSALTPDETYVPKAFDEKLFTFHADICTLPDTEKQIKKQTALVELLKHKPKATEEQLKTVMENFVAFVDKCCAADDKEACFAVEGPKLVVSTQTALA

Turning to `CN1C(=O)C2C=CC(C(O)c3ccc(Br)cc3)N(Nc3ccccc3)C2C1=O` (stereo not given), the composite z-score came to 0.768 with Albumin (Bos taurus); 0.145 in [2]; 0.0498 in assay [3]; 0.678 in [4]; 0.991 in [5]; 0.204 in assay [6]. Besides, the composite z-score in the assay on Sam68 (KHDRBS1) was 0.168; in assay [7], -0.723; in assay [8], -0.597; in assay [9] it was -0.233; in assay [10], -0.426; in assay [11] it was 0.1. Besides, the composite z-score was -0.23 in [12]; -1.12 in assay [13]; -1.22 in assay [14]; -1.33 in the assay with Lefty1; 0.387 in assay [16]. In addition, the composite Z-score in [1] is 0.304 (inactive). Besides, the z-score in assay [15] was -0.101; in assay [17] it was -1.11 (inactive).
Take `[N-]=[N+]=NCc1ccccc1C[C@@]1(C(=O)NCc2ccccc2)N=C(c2ccc(OCCCO)cc2)O[C@@H]1c1ccccc1CN=[N+]=[N-]`: the composite z-score with Albumin (Bos taurus) was 0.684; in [2] it was 0.328; in assay [3], 0.273; in assay [4], 0.669; in assay [5], 2.21; in assay [6], 0.745. The composite z-score in the assay on Sam68 (KHDRBS1) is 1.3; in assay [7] it was -0.106; in assay [8], 1; in assay [9], 1.44; in assay [10] it was 1.17; in assay [11] it was 0.96. For the same molecule, the composite z-score was 0.915 in assay [12]; 0.557 in [13]; 0.0516 in assay [14]; -0.621 in the assay on Lefty1; 1.03 in [16]. In [1], the composite Z-score is 0.936 (inactive). For the same molecule, the z-score in assay [15] is 0.573; in assay [17], 0.0675 (inactive).
As for `COCCCNC(=O)[C@@]1(Sc2ccc(C)cc2)CC(=O)N(Cc2ccccc2)[C@@H]1c1ccc(CO)cc1`, the composite z-score in the assay with Albumin (Bos taurus) was 0.146; in [2], -0.689; in [3], -0.134; in [4], 0.534; in [5] it was 2.54; in assay [6], 0.378. Besides, the composite z-score is 0.0145 in the assay on Sam68 (KHDRBS1); -0.21 in [7]; -0.668 in [8]; 0.068 in assay [9]; -0.277 in assay [10]; -0.166 in assay [11]. Also, the composite z-score in assay [12] is -1.56; in assay [13], -0.489; in assay [14], -0.236; in the assay on Lefty1, -1.03; in assay [16], -0.4. Besides, the composite Z-score in assay [1] is 0.201 (inactive). In addition, the z-score in assay [15] was -0.0602; in assay [17] it was 0.542 (inactive).
As to `O=C1C2C=CC(C(O)c3ccc(Br)cc3)N(n3cnnc3)C2C(=O)N1Cc1ccccc1` (stereo not given), the composite z-score with Albumin (Bos taurus) is 0.807; in assay [2], -0.0443; in assay [3], -0.0004; in [4], 0.259; in assay [5] it was 1.57; in assay [6] it was 0.448. Also, the composite z-score was 1.29 in the assay with Sam68 (KHDRBS1); -0.064 in [7]; 1.07 in assay [8]; 0.648 in [9]; 1.16 in assay [10]; 0.407 in assay [11]. In addition, the composite z-score in [12] was 0.974; in assay [13], 0.722; in assay [14] it was 0.298; in the assay on Lefty1, 0.425; in assay [16], 1.15. For the same molecule, the composite Z-score in assay [1] is -1.02 (inactive). The z-score in assay [15] is -0.901; in assay [17], 1.66 (inactive).
For `O=C1O[C@@H](c2ccccc2)[C@@H](c2ccccc2)N2[C@@H](c3ccc(O)cc3)[C@]3(C(=O)Nc4ccc(C#CCCO)cc43)[C@@H](C(=O)O)[C@H]12`, the composite z-score is 0.323 in the assay with Albumin (Bos taurus); 1.05 in assay [2]; 0.734 in [3]; 0.653 in assay [4]; 2.34 in [5]; 0.734 in assay [6]. The composite z-score was 0.872 with Sam68 (KHDRBS1); 0.434 in assay [7]; 1.03 in assay [8]; 2.29 in assay [9]; 0.18 in assay [10]; 0.894 in assay [11]. Moreover, the composite z-score in [12] was 0.925; in [13] it was 1.2; in assay [14], -0.196; in the assay on Lefty1 it was -0.22; in assay [16], 1.34. Also, the composite Z-score in assay [1] was 0.674 (inactive). In addition, the z-score in assay [15] was 0.889; in assay [17], -1.18 (inactive).
On to `CC(C)(C)OC(=O)CC[C@]1(C(=O)NCC(O)CO)N=C(c2ccc(OCCCO)cc2)O[C@H]1c1ccccc1CN=[N+]=[N-]` (stereo not given in full), for which the composite z-score was 0.906 with Albumin (Bos taurus); 0.883 in [2]; 0.382 in assay [3]; 0.747 in [4]; 2.82 in assay [5]; 1.58 in assay [6]. The composite z-score with Sam68 (KHDRBS1) was 1.16; in [7], 0.0916; in [8], 1; in [9] it was 2.31; in [10], 0.705; in assay [11], -0.0371. In addition, the composite z-score was 1.03 in assay [12]; 0.662 in assay [13]; 0.703 in assay [14]; -0.637 in the assay with Lefty1; 0.959 in [16]. In addition, the composite Z-score in assay [1] was 1.27 (inactive). For the same molecule, the z-score in assay [15] is -0.101; in [17], -0.718 (inactive).
